Structures are written as SMILES. “And” between values parts separate entries of the source, which are not always exact repeats. Identical values can stand only once. The whole screen tested about 16,000 compounds, of which about 4,000 (25%) were called active. Roughly 26% stayed inconclusive and do not appear here. The list is a sample of the results. A number with no mark means an inactive call. The call rests on the fitted dose curve; in most records, active means well fitted curve in the direction sought with a large enough effect; inconclusive means small, poorly fitted or top-dose-only effect, or effect the other way; inactive means no such curve, though single readings can be large or run the other way.
On the % scale 0 is the no-effect control and ±100 the full control effect.

Chain of Cytochrome P450 2C9 (Homo sapiens) (P11712 whole entry, looked up): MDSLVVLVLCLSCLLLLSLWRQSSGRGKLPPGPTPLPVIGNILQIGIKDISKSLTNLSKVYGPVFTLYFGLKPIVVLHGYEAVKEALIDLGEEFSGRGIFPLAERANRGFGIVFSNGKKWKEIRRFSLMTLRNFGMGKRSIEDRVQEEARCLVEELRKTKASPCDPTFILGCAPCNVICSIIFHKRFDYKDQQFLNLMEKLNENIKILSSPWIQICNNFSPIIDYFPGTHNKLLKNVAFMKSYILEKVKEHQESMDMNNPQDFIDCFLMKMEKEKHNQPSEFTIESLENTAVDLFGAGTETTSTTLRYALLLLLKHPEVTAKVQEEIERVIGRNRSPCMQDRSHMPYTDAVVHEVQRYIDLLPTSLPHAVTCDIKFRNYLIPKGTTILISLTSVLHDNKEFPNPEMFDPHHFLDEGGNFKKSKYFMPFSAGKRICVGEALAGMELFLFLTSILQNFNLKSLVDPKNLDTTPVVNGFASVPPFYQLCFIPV

The experiment has as its target Cytochrome P450 2C9 (Homo sapiens) (UniProt P11712). In words: Cytochrome panel assay with activity outcomes. Particulars: recombinant CYP, pro-luciferin dealkylation, luminescence, p450-cyp2c9; series mostly up to 57.1 µM.
What is called AC50 is the midpoint of the concentration-response curve, whichever way the signal moves. Consider `COC(=O)CN(c1ccc(OC)cc1)S(=O)(=O)c1c(C)noc1C`, for which the AC50 is 11.2 µM (active). Take `Cc1ncc(CSC(=N)N)n1Cc1ccccc1`: the activity, negative = inhibition was -16.1% [at 11.4 µM].

For the molecule `CO/N=C\[C@@H](NS(=O)(=O)c1ccc(C)cc1)[C@H](C)/C=C\CC(=O)OC`, the activity, negative = inhibition is -27.4% [at 11.4 µM].

With `CC(C)(C)COS(=O)OCC(C)(C)C`, the activity, negative = inhibition is -7.38% [at 11.4 µM]. `COCCn1c(=O)c(-c2ccccc2)nc2cnc(Oc3ccccc3)nc21`: the AC50 is 10 µM (active). For `COc1ccc(-c2noc(C3CCCN(C(=O)c4ccccc4OC)C3)n2)cc1OC` (centres undefined), the AC50 was 11.2 µM (active). Turning to `COc1ccc(CNc2ncnc3ccc(-c4cccc(NS(C)(=O)=O)c4)cc23)c(OC)c1`, the AC50 is 0.501 µM (active). On the same count and under the same terms, the figure for `Nc1[nH]n2c(=O)cc(-c3ccccc3)nc2c1N=Nc1ccccc1` is 15.8 µM (active). Regarding `O=C(CCc1ccc(O)cc1)c1c(O)cc(O)cc1O`, the AC50 was 12.6 µM (active).

Turning to `Cc1cccc(CNc2cc(-c3cccc(C#N)c3)ncn2)c1`, the activity, negative = inhibition is 3.34% [at 2.29 µM]. Still for that read-out and setting: the value for `Nc1nc2c(ncn2[C@@H]2C=C[C@@H](CO)C2)c(=O)[nH]1` was 3.99% [at 11.4 µM]. As to `CCOC(=O)c1[nH]c(C)c(/C(O)=C2\C(=O)C(=O)N(CCN3CCOCC3)C2c2cccs2)c1C` (centres undefined), the AC50 result was “inactive”. On the same count and under the same terms, the figure for `COC(=O)c1[nH]c2cc(OC)ccc2c1NC(=O)c1ccc2c(c1)OCO2` is 3.55 µM (active). Regarding `COc1ccc(NC(=S)N2CCN(C/C=C/c3ccccc3)CC2)cc1OC`, the AC50 entry is “inactive”. The same measure, in the same setting: the value for `CC(C)C(NC(=O)C1CCCCC1)C(=O)NCc1ccccn1` (centres undefined) was “inactive”. On the same count and under the same terms, the entry for `COCCn1c(=O)c(C)nc2cnc(N(C)C)nc21` is “inactive”. As for `C[C@@](N)(Cc1ccc(O)cc1)C(=O)O`, the AC50 entry was “inactive”. On the same count and under the same terms, the entry for `COc1cccc(/C=N\NC(=O)c2cc(OCC(F)(F)F)ccc2OCC(F)(F)F)c1` is “inactive”; for `C=C(C)c1cccc(C(C)(C)NC(=O)Nc2cc(C)ccc2OC)c1` it is 10 µM (active); for `CCn1c(SCC(=O)OC)nnc1C1CCCCC1` it is “inactive”. As for `CCC(=O)OCC(=O)[C@@]1(OC(=O)CC)[C@H](C)C[C@@H]2[C@H]3CCC4=CC(=O)C=C[C@]4(C)[C@]3(Cl)[C@@H](O)C[C@@]21C`, the AC50 entry was “inactive”. In the case of `Cc1ccc(-n2c(N)c(C(=O)NCc3ccco3)sc2=S)cc1`, the AC50 was 14.1 µM (active).

For the molecule `C#CCCCO/N=C1/C[C@@H](O)[C@@H](O)[C@@H]2[C@@H]3C(=O)N(CCC(=O)OCC)C(=O)[C@H]3CC[C@@H]12`, the activity, negative = inhibition was 2.98% [at 11.4 µM]. Same read-out and setting: the figure for `CCN=C(N)CSS(=O)(=O)O` is -1.49% [at 11.4 µM]. Take `O=C(Nn1cc(C(=O)N2CCN(c3ccccc3F)CC2)c2ccccc2c1=O)c1cnccn1`: the half-maximal activity concentration (AC50) was 4.47 µM (active).

As for `COc1cc2ccccc2cc1C(=O)Nc1ccc(S(=O)(=O)Nc2cc(C)on2)cc1`, the AC50 was 12.6 µM (active). Turning to `COc1ccc(C(C(=O)NC2CCCCC2)N(C(=O)c2sc(C)nc2C)c2ccc(C(C)=O)cc2)cc1` (centres undefined), the AC50 entry was “inactive”. In the case of `COc1ccc(-n2c(=O)c(-c3cccc(C#N)c3)nc3cnc(N4CCNCC4)nc32)cc1`, the AC50 entry is “inactive”. Still for that read-out and setting: the figure for `CC(=O)c1ccc(-n2c(CCC(=O)O)ccc2-c2cccs2)cc1` is 14.1 µM (active). `COc1ccccc1-c1cncnc1NCc1cccnc1`: the activity, negative = inhibition is 3.29% [at 2.29 µM]. Still for that read-out and setting: the value for `CN(C)c1ccc(N=Nc2cccc3ccoc23)cc1` was 18.2% [at 11.4 µM].

As for `COc1cccc(-c2nccc(NCc3cnc(C)cn3)n2)c1`, the activity, negative = inhibition is -10.6% [at 2.29 µM]. For the molecule `CO/N=C(\C)CCN1CCCCc2nc(C)c(C)cc21`, the activity, negative = inhibition is 8.57% [at 11.4 µM].

Consider `Cc1ccccc1-c1nc(-n2ccnc2)c2ccccc2n1`, for which the activity, negative = inhibition was -7.55% [at 2.29 µM]. As to `OC[C@@H]1O[C@H](O)[C@@H](Cl)[C@H](O)[C@@H]1O`, the AC50 entry was “inactive”.

In the case of `N[C@@H]1[C@@H]2[C@@H]3C[C@H]4N(CC[C@@]14C(=O)C(=O)O)CC3=CCO[C@@H]2CC(=O)O`, the activity, negative = inhibition is 5.63% [at 11.4 µM].

In the case of `CCOc1nc(N=C(N)N)nc2c(C)cccc12`, the AC50 entry was “inactive”.

As to `Cc1noc(NC(=O)Nc2ccccc2F)c1C#N`, the activity, negative = inhibition was -5.47% [at 11.4 µM]. With `COc1ccc(C2=Nc3cccc4cccc(c34)N2)cc1`, the AC50 entry is “inactive”.

Take `CCOC(=O)c1cccc(NC(=O)COc2ccc([N+](=O)[O-])cc2)c1`: the AC50 was 14.1 µM (active). On the same count and under the same terms, the entry for `COc1cc(/C=C\C(=O)N2CCC=CC2=O)cc(OC)c1OC` is “inactive”. On to `CC(=O)OCC(=O)[C@@]1(O)CC[C@@H]2[C@H]3CCC4=CC(=O)CC[C@]4(C)[C@]3(F)[C@@H](O)C[C@@]21C`, for which the activity, negative = inhibition is -3.55% [at 25.6 µM]. As for `CN1CCN(c2ncncc2-c2ccccc2C(F)(F)F)CC1`, the activity, negative = inhibition was 10.5% [at 2.29 µM].

As to `O=C1[C@H]2[C@H]3[C@H](O)[C@H](O)C/C(=N/OC[C@@H](O)COCc4ccco4)[C@@H]3CC[C@@H]2C(=O)N1C1CCCCC1`, the activity, negative = inhibition was -9.96% [at 11.4 µM].

`O=C(c1cccc(F)c1)N1CCC2(CCCN(c3ncccn3)C2)CC1`: the AC50 is 15.8 µM (active). Still for that read-out and setting: the value for `CC(C)CC(=O)Nc1sc2c(c1C#N)CC(C)(C)NC2(C)C` was “inactive”; that for `COc1cc(NC(=O)c2ccccc2)c(OC)cc1NC(=O)CN1CCN(c2ccccn2)CC1` was 3.16 µM (active). The same measure, in the same setting: the entry for `COc1ccc(Oc2nccc(-c3ccc(F)cc3)c2C#N)cc1` is “inactive”; for `COc1ccc(-n2c(=O)c(-c3ccc(Cl)cc3)nc3cnc(N4CCNCC4)nc32)cc1` it is “inactive”; for `CCOc1ccc(NC(=O)N2CCC(C(N)=O)(N3CCCCC3)CC2)cc1` it is “inactive”. As for `c1ccc(CNc2nc(-c3ccoc3)nc3ccccc23)cc1`, the activity, negative = inhibition was -16.4% [at 2.29 µM]. On to `CCOC(=O)NCN1C(=O)C2C3C=CC(C3)C2C1=O` (centres undefined), for which the AC50 entry was “inactive”. The same measure, in the same setting: the value for `C[C@H]1[C@@H](O)[C@@H](C)\C=C/C=C\C=C/C=C\C=C/C=C\C=C/[C@@H](O[C@H]2O[C@@H](C)[C@@H](O)[C@@H](N)[C@@H]2O)C[C@@H]2O[C@](O)(C[C@@H](O)C[C@@H](O)[C@@H](O)CC[C@@H](O)C[C@@H](O)CC(=O)O[C@H]1C)C[C@@H](O)[C@H]2C(=O)O` (stereo in doubt) was “inactive”. Regarding `CCc1c(O)nc2sc3ccccc3n2c1=O`, the concentration at half-maximal activity (AC50) was 3.16 µM (active). Still for that read-out and setting: the entry for `CSc1nc(Oc2ccc(=O)[nH]n2)nc(N(C)C)n1` is “inactive”; for `COc1cccc(C2=NOC(C(=O)NCc3ccccc3)C2)c1` (centres undefined) it is “inactive”; for `O=C(c1cccc(F)c1)N1CCC2(CCCN(c3ccccc3)C2)CC1` it is 10 µM (active). On the same count and under the same terms, the figure for `COC(=O)c1c(NC(C)=O)sc(Cc2ccccc2)c1C` is 10 µM (active); for `COC(=O)NCC(c1cccnc1)N1CCN(c2ccccc2OC)CC1` (centres undefined) it is “inactive”. With `CC(C)(O)C#Cc1ccc(C(=O)NCc2cccs2)s1`, the AC50 was 25.1 µM (active). Turning to `COn1c(SCc2cccc(Cl)c2)nc2ccccc2c1=O`, the AC50 is 1.78 µM (active). `COc1cccc(-c2ccc3ncnc(NCCc4c[nH]c5ccc(OC)cc45)c3c2)c1`: the AC50 was 0.398 µM (active). As to `C[C@@H]1OC2C3=C(C(=O)[C@H]4O[C@@H]4[C@H]3O)[C@@H]1[C@H]1[C@H](C)OC=C3[C@H](O)[C@H]4O[C@H]4/C(=N\OCc4ccccc4)[C@@]321`, the activity, negative = inhibition was 13.2% [at 11.4 µM]. For the molecule `COc1ccc(Oc2ncc3nc(-c4cc(F)cc(F)c4)c(=O)n(C)c3n2)cc1`, the AC50 result is “inactive”. Still for that read-out and setting: the figure for `Cc1ccc(Cl)c(Nc2ccccc2C(=O)O)c1Cl` is 7.94 µM (active) and 1.26 µM (active). In the case of `COc1ccccc1-c1ccc2ncnc(N3CCOCC3)c2c1`, the activity, negative = inhibition was -16.7% [at 2.29 µM]. Take `Oc1c(CN2CCCCC2)cc(Br)c2cccnc12`: the AC50 result was “inactive”. The same measure, in the same setting: the figure for `CC1Cc2ccccc2N1C(=O)CN1C(=O)COc2ccccc21` (centres undefined) is 11.2 µM (active); for `COc1cc(C(=O)NCCC(=O)NCc2ccc3c(c2)OCO3)cc(OC)c1OC` it is “inactive”. For `N.N.O=C(O)C1(C(=O)O)CCC1.[Pt]`, the AC50 is 3.98 µM (active). For the molecule `C#CCCCO/N=C1/C[C@@H](O)[C@@H](O)[C@@H]2[C@@H]3C(=O)N([C@@H](C)c4ccccc4)C(=O)[C@H]3CC[C@H]12`, the activity, negative = inhibition is -17.4% [at 11.4 µM]. On the same count and under the same terms, the figure for `C/C(=N\O)c1cccc[n+]1Cc1ccccc1` is -0.751% [at 11.4 µM]. The same measure, in the same setting: the value for `O=C(O)Cn1ccnc1[N+](=O)[O-]` was 9.22% [at 11.4 µM]. As to `C[C@@H](C(=O)O)c1ccc(-c2ccccc2)c(F)c1`, the AC50 was 10 µM (active). `CNc1nc(-c2ccoc2)nc2ccccc12`: the activity, negative = inhibition was 13% [at 2.29 µM]. The same measure, in the same setting: the figure for `COc1ccccc1CNc1ncnc2ccc(-c3cccc(C#N)c3)cc12` is -23.5% [at 2.29 µM]. As to `O=C1CCCC=C1[C@@H](O)C1CCCCC1`, the activity, negative = inhibition was 14.2% [at 11.4 µM].

In the case of `CCOC(=O)Cn1nnc2c(sc3nc4c(c(-c5ccc(Cl)cc5)c32)CCC4)c1=O`, the concentration at half-maximal activity (AC50) is 12.6 µM (active). For the molecule `Cc1n[nH]c(C)c1S(=O)(=O)N1CCC(C(=O)O)CC1`, the AC50 entry was “inactive”.

Take `C[n+]1ccc(/C=C/c2ccc(Br)cc2)cc1`: the AC50 entry was “inactive”. As for `COCCNc1cc(-c2c(C)noc2C)ncn1`, the activity, negative = inhibition was 6.99% [at 2.29 µM]. As for `Cc1ccc(N=Nc2ccc(N)cc2C)c(S(N)(=O)=O)c1`, the activity, negative = inhibition was -8.16% [at 11.4 µM].

As for `O=C(O)CNC(=O)c1ccccc1O`, the activity, negative = inhibition was 1.11% [at 11.4 µM]. On to `CCOC(=O)c1cc(CC)sc1NC(=O)C(c1ccccc1)c1ccccc1`, for which the concentration at half-maximal activity (AC50) was 6.31 µM (active).

With `CCOC(=O)c1ccc(NC(=O)C2(c3ccc(OC)cc3)CCOCC2)cc1`, the half-maximal activity concentration (AC50) was 5.62 µM (active). For the molecule `Cc1cccc(CNc2nc(-c3cccnc3)nc3ccccc23)c1`, the activity, negative = inhibition was -13% [at 2.29 µM]. Turning to `Cc1cccc(NC(=O)CSc2nc(-c3ccccc3)c(C#N)c(=O)[nH]2)c1C`, the AC50 was 0.355 µM (active).

In the case of `CN(C)C(=O)c1ccc(-c2ccc3ncnc(N4CCOCC4)c3c2)cc1`, the activity, negative = inhibition was 20.2% [at 2.29 µM]. As for `COc1ccc2c(=O)cc(-c3ccncc3)oc2c1OC`, the activity, negative = inhibition was -7.78% [at 11.4 µM].

The values above are taken from PubChem BioAssay AID1851 (National Center for Advancing Translational Sciences (NCATS), 2009).
